From PubChem BioAssay
Rows were chosen to be rich in hits. Some 1.2% of all compounds tested hit in one or more screens of this group.
B2AR arrestin: qHTS assay of beta-arrestin-biased ligands of beta2-adrenergic receptor; Potency, µM (doses to about 46.1 µM), for the others: at the highest dose activation, actives largely listed as activators; beta-arrestin recruitment to beta2AR, cell-based reporter; 330,000 tested, 0.02% active;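 note: 0% = DMSO controls and full agonism = EC100 isoproterenol or metaproterenol; nearly all actives have a fitted effect of over 65% in size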
Target sequence (P07550 whole entry, looked up): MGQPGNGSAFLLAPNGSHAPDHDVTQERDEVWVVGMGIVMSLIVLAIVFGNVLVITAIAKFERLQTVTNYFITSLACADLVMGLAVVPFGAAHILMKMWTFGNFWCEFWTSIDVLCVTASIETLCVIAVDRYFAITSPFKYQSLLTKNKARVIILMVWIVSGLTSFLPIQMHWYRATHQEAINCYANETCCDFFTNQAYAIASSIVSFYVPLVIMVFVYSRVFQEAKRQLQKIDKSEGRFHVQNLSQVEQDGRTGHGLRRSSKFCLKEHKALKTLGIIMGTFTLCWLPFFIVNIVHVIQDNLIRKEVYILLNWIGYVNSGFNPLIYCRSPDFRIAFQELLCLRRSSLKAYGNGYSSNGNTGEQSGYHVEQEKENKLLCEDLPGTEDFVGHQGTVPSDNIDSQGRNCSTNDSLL
ERG-DNA inh: qHTS for Small Molecule Inhibitors of the ERG Ets/DNA interaction; fluorescence polarization, His-ERG Ets domain / labelled DNA; Potency, µM (highest dose often 76.9 µM), without a hit: at the top dose FP activity, negative = inhibition, hits mostly inhibitors; 370,000 tested, 0.028% active; AID 624246, 2012; active = well fitted inhibition curve with a large enough effect in the polarisation, with a control signal flat; inconclusive = small, poorly fitted or top-dose-only effect, or effect the other way, or a change in a side signal; inactive = no such curve, though single readings can be large or run the other way; the % refers to the polarisation;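 note: polarization taken with two DNA probes labelled with fluorescein and Texas red; % of control where 0% means no effect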
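His-tagged ERG Ets domain (1 uM in the protein solution; 300mM KCl, 50mM Tris-HCl, 1mM EDTA, 1mM DTT, pH 7.5) received compound, then a probe mix of 5 nM fluorescein-DNA and 100nM Texas-615-DNA. Fluorescence polarization was read for both dyes.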
BRCA1 expr up: qHTS Assay to Identify Small Molecule Activators of BRCA1 Expression; MCF7-BRCA1-FFLuc reporter, luminescence, 48 h; response scale: scaled: vehicle 0%, 10 µM genistein 100%; AID 624202, 2012; 380,000 tested, 1.1% active; Potency, µM (titrated, usually from 46.1 µM), inactives show at the highest dose activation, actives largely listed as activators; note: nearly all actives have a fitted effect of over 80% in size
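Quantitative HTS in MCF7 cells stably reporting BRCA1 expression via firefly luciferase. Compound treatment lasts 48 h at 37 °C in phenol-red free MEM. Activation is expressed relative to genistein at 10 microM and DMSO.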
Mito fusion yeast: qHTS Assay for Small Molecule Inhibitors of Mitochondrial Division or Activators of Mitochondrial Fusion | S. cerevisiae fusion-defective mutant growth rescue, CellTiterGlo 48 h | Potency, µM (titrated, usually from 46.1 µM), for the others: at the top dose growth rescue (activation), hits mostly activators | 320,000 tested, 0.23% active | AID 485298, 2010; note: % of control where 0% means no effect; nearly all actives have a fitted effect of over 45% in size
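Luminescent cell viability in 1536-well qHTS format served as the measure of rescued growth in ts fusion-mutant S. cerevisiae cultured on non-fermentable YPEG for 48 hours at 37C.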
An asterisk follows results filed as active; ? = inconclusive; nt = no result shown; [ ] = dose if it differs, or a comment. Unless noted, calls come from the whole dose curve; as a rule, active = well fitted curve in the direction sought with a large enough effect; inconclusive = small, poorly fitted or top-dose-only effect, or another doubt; inactive = no such curve, though single readings can be large; an effect the other way counts as inactive or inconclusive. Potency is the fitted concentration of half-maximal effect.

SMILES | B2AR arrestin | ERG-DNA inh | BRCA1 expr up | Mito fusion yeast
COc1cccc(N2CCN(C(=O)c3cc4c(s3)-c3c(C)cccc3OC4)CC2)c1 | nt | -3.7% | nt | nt
N/C(=N\OC(=O)Cc1ccc(Cl)cc1)c1ccccn1 | 0.2% | -9.9% | 10µM* | -3.6%
C=CCNC(=O)c1ccc(-c2nc(-c3ccc(Cl)cc3Cl)cs2)cc1 | 0.3% | -3.3% | 11.2µM* | 1.6%
Cc1[nH]n(-c2cccc(Cl)c2)c(=O)c1C=NCc1ccco1 | -1.0% | -11.8% | 11.2µM* | 0.7%
Cc1[nH]n(-c2ccccc2)c(=O)c1C=NCc1ccco1 | 0.0% | nt | nt | 2.9%
COc1ccc2ccccc2c1C(=O)/C=C\c1ccoc1 | -0.7% | -0.1% | -27.5% | 10µM*
CC[N+](C)(C)c1ccc(/C=C/c2ccc3ccccc3n2)cc1 | nt | nt | -13.5% | nt
N#Cc1c[nH]n2c(NC3CCCCC3)c(-c3ccccc3F)nc12 | nt | 5.1% | nt | nt
CC(C)CC1C(=O)N(Cc2cn(CCC3OCCO3)nn2)CCS(=O)(=O)N1Cc1ccc(-c2ccncc2)cc1 (stereo not drawn) | nt | nt | -34.2% | nt
COc1ccc(-c2csc(Nc3ncccc3C)n2)cc1OC | 0.8% | -8.4% | 2.82µM* | -3.4%
CN(Cc1ccccc1)C(=O)COC(=O)c1c[nH]c2ccccc12 | nt | nt | 10µM* | nt
COc1ccc(C)cc1NC(=O)CN1c2ccccc2S(=O)(=O)c2ccccc21 | nt | 7.9% | nt | nt
Cc1ccc(NNC(=O)c2cc(C(C)(C)C)nn2Cc2ccccc2)cc1 | 3.1% | -4.2% | -25.3% | -2.8%
CC(=O)Oc1ccc(-c2cc3ccc(OC(C)=O)cc3oc2=O)cc1 | nt | 17.7% | 5.62µM* | nt
O=C(COc1ccccc1)Nc1ccc(Cl)cn1 | 0.0% | -6.7% | 2.1% | 0.6%
C=C1C[C@@]23CC[C@H]4[C@@](C)(CCC[C@@]4(C)C(=O)OC4OC(CO)C(O)C(O)C4O)[C@@H]2CC[C@]1(OC1OC(CO)C(O)C(O)C1OC1OC(CO)C(O)C(O)C1O)C3 (stereo partly drawn) | nt | nt | nt | -6.8%
Cc1cc2c(cc1C)NC(=O)CC(c1ccccc1)=N2 | nt | -3.6% | 3.16µM* | nt
O=C(CSc1nc2c(c(=O)[nH]1)CN(Cc1ccc3c(c1)OCO3)CC2)Nc1ccc(F)cc1 | nt | 2.7% | nt | nt
CCN(Cc1ccccc1)C(=O)c1cc2c(s1)-c1c(C)cccc1OC2 | nt | 3.5% | nt | nt
Cc1ccc(-c2nnc3ccc(SCC(=O)c4ccccc4)nn23)cc1 | nt | nt | -7.5% | nt
COc1ccc(/C=C\c2onc(C)c2S(=O)(=O)N2CCC(C(=O)Nc3cccc(Cl)c3)CC2)cc1 | nt | 0.5% | nt | nt
Cc1cccc(N2C(=O)C(CC(=O)Nc3ccc(F)cc3)N(C3CCCC3)C2=O)c1 (stereo not drawn) | nt | -4.2% | nt | nt
Cc1ccc(/C=N/N2CCN(c3ccccn3)CC2)o1 | -0.4% | -3.0% | 10µM* | 0.8%
COc1ccc(NC(=O)c2ccc(Oc3ncccn3)cc2)cc1 | -0.3% | 3.5% | 8.91µM* | 0.8%
O=C(CCCCCN1CCN(c2ccccc2-c2ccccc2)CC1)NC1CCCc2ccccc21 (stereo not drawn) | nt | nt | nt | -51.3%
SMILES | B2AR arrestin | ERG-DNA inh | BRCA1 expr up | Mito fusion yeast
CC(=O)Nc1nc(COc2ccccc2)cs1 | 0.0% | -4.0% | 10µM* | 3.5%
COc1cccc(CNC(=O)C(C)n2c(=O)cc(-c3ccccc3)c3c(C)nn(C)c32)c1 (stereo not drawn) | nt | 2.8% | nt | nt
O=C(Cc1ccc(F)cc1)Nc1nc(-c2ccc(F)cc2)cs1 | -1.5% | -1.9% | -12.2% | 5.8%
COc1ccc2c(CN(C)Cc3ccccc3)cc(=O)oc2c1 | nt | nt | 5.01µM* | nt
COc1ccc(Cn2c(=O)c3cccnc3n(Cc3cccc(F)c3)c2=O)cc1 | nt | -3.2% | 10.3% | nt
NCCCN(Cc1ccc(Cl)c(Cl)c1)c1ccc(Br)cn1 | nt | nt | -61.1% | nt
Nc1nc(-c2ccc(Br)cc2)cs1 | -0.2% | 3.4% | 15.8µM* | 15.8%
C=CCn1c(SCC)nc2ccccc2c1=O | nt | nt | 1.6% | nt
CCOC(=O)c1nn(-c2ccc3c(c2)OCO3)cc1O | 0.8% | 4.5% | 3.16µM* | -2.1%
Cc1cc(C(=O)NCc2csc(-c3ccccc3)n2)no1 | -0.3% | -2.0% | 10µM* | -3.6%
Cc1ccc(NC(=O)c2ccc3nsnc3c2)c(Cl)c1 | 0.0% | -13.4% | 1µM* | 6.4%
Nc1nc(-c2cccc(Br)c2)cs1 | -0.8% | 5.9% | 11.2µM* | 13.8%
O=C(Cc1cccs1)N/N=C/C(Br)=C/c1ccccc1 | 0.0% | -1.7% | 5.01µM* | -2.5%
CC1CCN(C(=O)CSc2nnc3c(n2)[nH]c2ccc(F)cc23)CC1 | -0.1% | -9.3% | -21.1% | ?
COc1ccc2c(c1)c1c(c(=O)n(-c3cccc(C)c3)c(=O)n1Cc1cccc(Cl)c1)n2C | nt | 0.2% | 3.1% | nt
O=C(NCc1ccccn1)c1ccc(-c2ccccc2)cc1 | -0.3% | -11.8%[15.4 µM] | 12.6µM* | 4.8%
CCc1ccccc1Nc1nn2c(=O)c3ccc(C(=O)NCCC4=CCCCC4)cc3nc2s1 | nt | 5.3% | 11.2% | nt
CCOC(=O)C1CCN(c2c(C(=O)c3ccc(OC)cc3)cnc3ccccc23)CC1 | nt | -0.4% | -15.5% | nt
Cc1cccc(Nc2nc3c(s2)CCCC3)c1 | -0.8% | nt | 10µM* | 3.0%
CN1Cc2sccc2C(c2ccc(O)c(O)c2)C1 (stereo not drawn) | nt | nt | nt | -7.5%
O=C(NCc1csc(-c2ccccc2)n1)c1ccco1 | 5.9% | -1.2% | 10µM* | 0.0%
Cc1cccc(N2CCN(C(=O)CN3C(=O)COc4ccc(S(=O)(=O)N5CCC(C)CC5)cc43)CC2)c1C | nt | 0.9% | 9.4% | nt
O=C(Nc1ccc(Br)cc1)c1ccccc1Br | 0.3% | -2.0% | 1.12µM* | 7.3%
CCOC(=O)c1c(C)[nH]c(CCC(=O)NCc2ccccc2C)c1C | nt | 2.9% | nt | nt
C(=N\N1CCN(c2ccccn2)CC1)/c1ccccn1 | -0.1% | -10.6% | 11.2µM* | 4.1%
CN(c1ccccc1)S(=O)(=O)c1nnc(NC(=O)COc2ccccc2)s1 | -0.2% | 18.0% | -5.7% | 22.9%
COc1ccc2cc3cc(C(=O)N4CC(C)CC(C)C4)oc3nc2c1 (stereo not drawn) | -0.2% | -6.7% | 10µM* | 2.6%
Cc1cc(C)c(/C=C/c2onc(C)c2S(=O)(=O)N2CCC(C(=O)Nc3ccc(Cl)c(C(F)(F)F)c3)CC2)c(C)c1 | nt | -11.8% | nt | nt
COc1ccc(OCCSc2nc(N)cc(N)n2)cc1 | -0.5% | -5.1% | 11.2µM* | 16.1%
Cc1cccc(C)c1OCc1cc(C(=O)N2CCC(C3CCCCC3)C2)no1 (stereo not drawn) | nt | -1.1% | 12.6µM* | nt
